Where “and” joins values, the source holds several entries; their conditions need not be identical. Equal entries are not always repeated. Inconclusive results are not listed. Entries that show only a call come without a potency. Where a structure was tested more than once in an assay, its records may differ in their call. Calls of active or inactive are those of the source. Calls follow the shape of the full dose curve.
Potency is read from the fitted curve at half-maximal effect.

5-hydroxytryptamine receptor 2A (Homo sapiens), sequence (P28223 whole entry, looked up): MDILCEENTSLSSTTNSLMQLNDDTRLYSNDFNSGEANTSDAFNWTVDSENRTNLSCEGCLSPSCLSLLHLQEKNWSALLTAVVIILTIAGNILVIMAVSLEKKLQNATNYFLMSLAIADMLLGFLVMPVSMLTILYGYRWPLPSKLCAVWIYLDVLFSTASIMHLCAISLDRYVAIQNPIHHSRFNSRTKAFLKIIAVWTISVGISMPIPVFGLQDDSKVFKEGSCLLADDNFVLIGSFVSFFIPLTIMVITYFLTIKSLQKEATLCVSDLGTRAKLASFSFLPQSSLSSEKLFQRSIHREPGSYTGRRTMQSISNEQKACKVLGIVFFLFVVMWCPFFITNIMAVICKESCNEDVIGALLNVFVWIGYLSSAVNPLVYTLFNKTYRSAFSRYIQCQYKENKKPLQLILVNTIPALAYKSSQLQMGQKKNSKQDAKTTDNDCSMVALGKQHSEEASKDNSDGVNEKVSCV

The assay has as its target 5-hydroxytryptamine receptor 2A (Homo sapiens) (UniProt P28223). Description: 5-hydroxytryptamine receptor 2A (HTR2A) small molecule agonists, cell-based qHTS assay (AID 1963587). Also: nearly all actives have a fitted effect of over 30% in size. The settings on record: HTR2A-CHO cells, calcium flux fluorescence, agonist mode; series mostly up to 76.8 µM. The text has this: National Center for Advancing Translational Sciences [NCATS]
Division of Preclinical Innovation [DPI]
U.S. Environmental Protection Agency [EPA]
National Institutes of Environmental Health Sciences [NIEHS]
National Toxicology Program [NTP]
U.S. Food and Drug Administration [FDA]
The HTR2A receptor is a subtype of the 5-HT2 receptor that belongs to the serotonin receptor family and is a G protein-coupled receptor (GPCR). The HTR2A-CHO cell line stably expressing human 5-hydroxytryptamine receptor 2A (HTR2A) can be used for screening agonists of interactions between 5-HT2 and its ligands. The HTR2A-CHO calcium flux assay is a homogeneous fluorescence-based assay for detecting the intracellular calcium level using FDSS kinetic plate reader system.
HTR2A-CHO cells were dispensed at 2000 cells/3uL/well in 1536-well black-clear bottom plates using a Multidrop Dispenser. After the assay plates were incubated at a 37 C/5% CO2 incubator for 18 h, 3 uL of Dye Loading Buffer was transferred to the assay plate by a Flying Reagent Dispenser. The assay plates were incubated at 37 C for 1h. For agonist mode, 23 nL of compounds dissolved in DMSO, positive controls or DMSO only was transferred to the assay plate by a pin tool. The fluorescence intensity in the plates was measured using FDSS 7000EX kinetic plate reader for 2 min at 1 sec intervals.
Background: qHTS replaces the single test concentration by a dilution series.
As for `Brc1cc(Oc2cc(Br)c(Br)c(Br)c2Br)c(Br)c(Br)c1Br`, the Potency result was “inactive”. For the compound `NC(=O)NC(N)=O`, the Potency entry was “inactive”. With `C=C(C)C(=O)O[C@H]1C[C@@H]2CC[C@@]1(C)C2(C)C` the entry was “inactive”; with `O=C(Cl)c1c(Cl)c(Cl)c(C(=O)Cl)c(Cl)c1Cl`, “inactive”. Turning to `Nc1ccc(S(=O)(=O)c2ccc(N)cc2)cc1`, the Potency entry is “inactive”. With `CCCC(O)C(CC)CO` (stereo not given) the entry was “inactive”. With `COc1cc([C@H]2Oc3cc([C@H]4Oc5cc(O)cc(O)c5C(=O)[C@@H]4O)ccc3O[C@@H]2CO)ccc1O` the entry was “inactive”; with `CC(=O)c1nccs1`, “inactive”; with `Nc1cc(Cl)c(-c2cc(Cl)c(N)cc2Cl)cc1Cl`, “inactive”. Take `CC(=O)OC(C)(C)C1CC=C(C)CC1` (stereo not given): the Potency result was “inactive”. Regarding `CC1=CC2C3CC(C=C3C)C2C1` (stereo not given), the Potency result was “inactive”. With `O=CCc1ccccc1` the entry was “inactive”; with `NC(=S)NNC(N)=S`, “inactive”. With `Cc1cccc(O)c1` the entry was “inactive”; with `CCCCCCCC=O`, “inactive”; with `O=[N+]([O-])C(CO)(CO)CO`, “inactive”. With `O=c1n(CC2CO2)c(=O)n(CC2CO2)c(=O)n1CC1CO1` (stereo not given) the entry was “inactive”; with `Cc1ccc(C(=O)O)o1`, “inactive”; with `[O-]/[N+](=N\O)c1ccccc1`, “inactive”. As for `C=C(C)C(=O)OCC(C)O` (stereo not given), the Potency result is “inactive”. As to `C=C(C)C(=O)OCC(CC)(COC(=O)C(=C)C)COC(=O)C(=C)C`, the Potency entry was “inactive”.

Regarding `O=C(O)c1ccccc1C(=O)O`, the Potency entry was “inactive”. With `COC(=O)/C=C\C(=O)OC` the entry was “inactive”; with `Clc1cc(Cl)c(Cl)cc1Cl`, “inactive”; with `Nc1ccc(Nc2ccccc2)cc1`, 7.68 µM (active) and 24.6 µM (active) and 3.89 µM (active). With `CC(O)COc1ccccc1` (stereo not given) the entry was “inactive”; with `O=C(O)c1ccc(S(=O)(=O)N(Cl)Cl)cc1`, “inactive”; with `CCCCCCCCCCCCCC[N+](C)(C)Cc1ccccc1`, “inactive and 20 mM (active)”.

For `Oc1ccc(Cc2ccccc2O)cc1`, the Potency result was “inactive”. For `Cc1cccc2ccccc12`, the Potency result was “inactive”.

Take `COC(=O)c1ccccc1`: the Potency result was “inactive”.

Take `C=C(C)C(=O)OCCCCCCCCCCCC`: the Potency result is “inactive”. As for `C=CC(=O)OCCOCCOCCOCCOC(=O)C=C`, the Potency entry is “inactive”.

Turning to `OCc1cccc(Oc2ccccc2)c1`, the Potency entry was “inactive”. With `O=C(O)CCCC[C@@H]1SC[C@@H]2NC(=O)N[C@@H]21` the entry was “inactive”; with `OC[C@@H](O)[C@@H](O[C@@H]1O[C@H](CO)[C@H](O)[C@H](O)[C@H]1O)[C@H](O)[C@@H](O)CO`, “inactive”; with `CCN1CCCC1=O`, “inactive”. With `Cc1ncc[nH]1` the entry was “inactive”. With `N[C@@H](Cc1cc(I)c(Oc2cc(I)c(O)c(I)c2)c(I)c1)C(=O)O` the entry was “inactive”.

On to `CC(=O)CCC(=O)O`, for which the Potency result was “inactive”.

Values taken from PubChem BioAssay (Tox21).
